# Assay results as given in publication PMC5540273 (PLoS ONE, 2017).
# System: MARK1
# Details: concentration: 1 μM, replicates: in singlicate; n = 1
# 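Note: KINOMEscan kinase panel screen.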
row,Compound,%Inh
1,O=C(Nc1cccc(-c2nn3ncccc3c2-c2ccnc(Nc3cccc(C(F)(F)F)c3)n2)c1)c1c(F)cccc1F [GSK299495],0%
2,O=C(c1ccc(-c2cc(-c3c[nH]nc3-c3ccccn3)ccn2)cc1)N1CCOCC1 [GW812171],5%
3,Cc1cccc(Cn2ccn3c(=O)cc(N4CCOCC4)nc23)c1 [GSK2297542],7%
4,NS(=O)(=O)c1cccc(-c2ccc3ncc(N4CCOCC4)nc3c2)c1 [GSK1535721],0%
5,CCc1ccnc(/C=C/c2n[nH]c3cc(Sc4ccccc4C(=O)NC)ccc23)c1,27%
6,O=c1cc(N2CCOCC2)nc2n(Cc3cccc(C(F)(F)F)c3)ccn12 [GSK2297543],1%
7,COC(=O)Nc1nc2cc(Oc3ccc(NC(=O)Nc4cc(F)ccc4F)cc3)ccc2[nH]1.Cl [GW701424],0%
8,NS(=O)(=O)CCc1cccc(Nc2nccc(-c3c(-c4cccc(NC(=O)c5c(F)cccc5F)c4)nn4ccccc34)n2)c1 [GSK336735],13%
9,O=C(NCCNc1ccnc(Nc2ccc(F)cc2)n1)c1cc2ccccc2s1 [GSK1379874],0%
10,CC(C)(C)n1cnc2c(N)ncnc21 [SKF-97359],0%
11,COc1cc2c(cc1OC[C@@H](O)CO)ncc1c3ccc(C#N)cc3[nH]c21,0%
12,O=C(NCCNc1ccnc(Nc2ccc(F)cc2)n1)Nc1ccccc1F [GSK1379880],0%
13,Fc1ccc(-c2ncn(CCCN3CCOCC3)c2-c2ccccn2)cc1 [SB-211742],0%
14,O=C(Nc1n[nH]c2cc(-c3cccc(F)c3)ccc12)C1CC1 [SB-735464],9%
15,Cc1nnc(-c2ccc(C)c(-c3ccc(C(=O)Nc4ccc(NS(C)(=O)=O)cc4)cc3)c2)o1 [GW702865],0%
16,CNc1ncnc2[nH]ncc12 [SKF-18355],23%
17,Cc1cccc(-c2nc(-c3ccc(S(C)(=O)=O)cc3)sc2-c2ccncc2)c1,34%

row,Compound,%Inh
1,Nc1nc(-c2ccc3c(N)n[nH]c3c2)cc(N2CCCC2)n1 [GSK2227430],0%
2,Fc1ccc(-c2ncn(CCCN3CCOCC3)c2-c2cccnc2)cc1 [SB-211743],3%
3,[2H]C([2H])(c1cccc(C(F)(F)F)c1C)n1ccn2c(=O)nc(N3CCOCC3)cc12 [GSK2336394],0%
4,c1ccc(-c2cc(-c3c[nH]nc3-c3ccccn3)ccn2)cc1 [GW576604],0%
5,CCc1nc(-c2cccc(C)c2)c(-c2ccnc(NCc3ccccc3)c2)s1,0%
6,Cn1ccc2ncnc(Oc3ccc(NC(=O)Nc4ccncc4)c(Cl)c3)c21,0%
7,COCCNC(=O)c1ccc(-c2cc(C(=O)NC3CC3)cc(F)c2C)cc1 [GW868318],27%
8,O=C1NC(=O)C(N2CCc3ccccc32)=C1c1cccc(Cl)c1 [SB-408010],4%
9,CN(C1=C(c2ccccc2)C(=O)NC1=O)c1ccccc1 [SB-334860],0%
10,NCC(NC(=O)c1cc(-c2cn[nH]c2)c(-c2ccnc3[nH]ccc23)s1)c1ccccc1.O=C(O)C(F)(F)F.O=C(O)C(F)(F)F (centres unmarked) [GSK1325775],0%
11,COc1ccc(Nc2nccc(N3CCC(NC(=O)Nc4cccc(C(C)=O)c4)C3)n2)cc1 (centres unmarked) [GSK1379731],0%
12,Cn1cc(-c2ccc3c(c2)CCN3C(=O)Cc2ccccc2Cl)c2c(N)ncnc21 [GSK2608885],16%
13,O=c1cc(N2CCOCC2)nc2n(Cc3cccc(F)c3)ccn12 [GSK2297430],0%
14,CN(C(=O)c1ccc(-c2cc(-c3c[nH]nc3-c3ccccn3)ccn2)cc1)C1CCOCC1 [GW810083],9%
15,CC(=O)Nc1ccc(COc2ccc(Nc3ccnc4cc(-c5ccccn5)ccc34)cc2)cc1.Cl [GW440148],0%
16,NS(=O)(=O)c1cccc(-c2ccc3nccc(-c4cccc(S(N)(=O)=O)c4)c3c2)c1 [GW867253],7%
17,N#Cc1c(N2CCOCC2)sc(-c2ccn[nH]2)c1-c1ccc(Cl)cc1,1%

# System: MARK2
# Details: concentration: 1 μM, replicates: in singlicate; n = 1
row,Compound,%Inh
1,O=C(Nc1cccc(-c2nn3ncccc3c2-c2ccnc(Nc3cccc(C(F)(F)F)c3)n2)c1)c1c(F)cccc1F [GSK299495],0%
2,O=C(c1ccc(-c2cc(-c3c[nH]nc3-c3ccccn3)ccn2)cc1)N1CCOCC1 [GW812171],21%
3,Cc1cccc(Cn2ccn3c(=O)cc(N4CCOCC4)nc23)c1 [GSK2297542],11%
4,NS(=O)(=O)c1cccc(-c2ccc3ncc(N4CCOCC4)nc3c2)c1 [GSK1535721],11%
5,CCc1ccnc(/C=C/c2n[nH]c3cc(Sc4ccccc4C(=O)NC)ccc23)c1,4%
6,O=c1cc(N2CCOCC2)nc2n(Cc3cccc(C(F)(F)F)c3)ccn12 [GSK2297543],0%
7,COC(=O)Nc1nc2cc(Oc3ccc(NC(=O)Nc4cc(F)ccc4F)cc3)ccc2[nH]1.Cl [GW701424],0%
8,NS(=O)(=O)CCc1cccc(Nc2nccc(-c3c(-c4cccc(NC(=O)c5c(F)cccc5F)c4)nn4ccccc34)n2)c1 [GSK336735],0%
9,O=C(NCCNc1ccnc(Nc2ccc(F)cc2)n1)c1cc2ccccc2s1 [GSK1379874],0%
10,CC(C)(C)n1cnc2c(N)ncnc21 [SKF-97359],1%
11,COc1cc2c(cc1OC[C@@H](O)CO)ncc1c3ccc(C#N)cc3[nH]c21,10%
12,O=C(NCCNc1ccnc(Nc2ccc(F)cc2)n1)Nc1ccccc1F [GSK1379880],0%
13,Fc1ccc(-c2ncn(CCCN3CCOCC3)c2-c2ccccn2)cc1 [SB-211742],0%
14,O=C(Nc1n[nH]c2cc(-c3cccc(F)c3)ccc12)C1CC1 [SB-735464],25%
15,Cc1nnc(-c2ccc(C)c(-c3ccc(C(=O)Nc4ccc(NS(C)(=O)=O)cc4)cc3)c2)o1 [GW702865],0%
16,CNc1ncnc2[nH]ncc12 [SKF-18355],14%
17,Cc1cccc(-c2nc(-c3ccc(S(C)(=O)=O)cc3)sc2-c2ccncc2)c1,0%

row,Compound,%Inh
1,Nc1nc(-c2ccc3c(N)n[nH]c3c2)cc(N2CCCC2)n1 [GSK2227430],0%
2,Fc1ccc(-c2ncn(CCCN3CCOCC3)c2-c2cccnc2)cc1 [SB-211743],5%
3,[2H]C([2H])(c1cccc(C(F)(F)F)c1C)n1ccn2c(=O)nc(N3CCOCC3)cc12 [GSK2336394],0%
4,c1ccc(-c2cc(-c3c[nH]nc3-c3ccccn3)ccn2)cc1 [GW576604],0%
5,CCc1nc(-c2cccc(C)c2)c(-c2ccnc(NCc3ccccc3)c2)s1,1%
6,Cn1ccc2ncnc(Oc3ccc(NC(=O)Nc4ccncc4)c(Cl)c3)c21,11%
7,COCCNC(=O)c1ccc(-c2cc(C(=O)NC3CC3)cc(F)c2C)cc1 [GW868318],0%
8,O=C1NC(=O)C(N2CCc3ccccc32)=C1c1cccc(Cl)c1 [SB-408010],0%
9,CN(C1=C(c2ccccc2)C(=O)NC1=O)c1ccccc1 [SB-334860],3%
10,NCC(NC(=O)c1cc(-c2cn[nH]c2)c(-c2ccnc3[nH]ccc23)s1)c1ccccc1.O=C(O)C(F)(F)F.O=C(O)C(F)(F)F (centres unmarked) [GSK1325775],25%
11,COc1ccc(Nc2nccc(N3CCC(NC(=O)Nc4cccc(C(C)=O)c4)C3)n2)cc1 (centres unmarked) [GSK1379731],0%
12,Cn1cc(-c2ccc3c(c2)CCN3C(=O)Cc2ccccc2Cl)c2c(N)ncnc21 [GSK2608885],0%
13,O=c1cc(N2CCOCC2)nc2n(Cc3cccc(F)c3)ccn12 [GSK2297430],0%
14,CN(C(=O)c1ccc(-c2cc(-c3c[nH]nc3-c3ccccn3)ccn2)cc1)C1CCOCC1 [GW810083],36%
15,CC(=O)Nc1ccc(COc2ccc(Nc3ccnc4cc(-c5ccccn5)ccc34)cc2)cc1.Cl [GW440148],0%
16,NS(=O)(=O)c1cccc(-c2ccc3nccc(-c4cccc(S(N)(=O)=O)c4)c3c2)c1 [GW867253],0%
17,N#Cc1c(N2CCOCC2)sc(-c2ccn[nH]2)c1-c1ccc(Cl)cc1,0%
